Laboratory results published in PubChem BioAssay (Tox21).
Unmarked numbers belong to inactive results. Calls of active or inactive are those of the source. Calls come from the whole dose curve; as a rule, active = well fitted curve in the direction sought with a large enough effect in the repeat runs; inconclusive = weak or mixed curves; inactive = flat fitted curve, though single readings scatter.

Experiment: qHTS assay to test for compound auto fluorescence at 590 nm (red) in HEK293 cells (AID 720679)
Conditions: red autofluorescence 540/590 nm; series mostly up to 91.3 µM; fluorescence, % of fluorescent control: at the top concentration
Excerpt: National Center for Advancing Translational Sciences [NCATS]
NIH Chemical Genomics Center [NCGC]
U.S. Environmental Protection Agency [EPA]
National Institutes of Environmental Health Sciences [NIEHS]
National Toxicology Program [NTP]
U.S. Food and Drug Administration [FDA]
Compound auto fluorescence often interferes with screening of the compound library against various biological targets and signaling pathways. Some of these compounds may have fluorophoric properties. Such properties may interfere with the assay outputs resulting in false positives and/or negatives. To decrease such complications and ensure the compound activities are relevant in terms of biological response, the Tox21 10K compound library was screened for auto fluorescence.
From the fluorophores used as reporter signals in our screening assays, the auto fluorescence equivalencies of compounds against three fluorophores have been evaluated: Triamterene, Fluorescein and Rose Bengal sodium for blue, green and red fluorescence, respectively. The fluorescence intensities were measured using Excitation/Emission wavelengths at 405/460nm, 485/535nm and 540/590nm for blue, green and red labels, respectively. This assay includes the red fluorescence data.
Tox21 Assay Protocol Summary:
2,000 HEK293 cells in 5 uL of culture medium containing 10% dialyzed FBS per well were dispensed into black wall/clear bottom 1536-well plates using a Multidrop Combi Dispenser (Thermo Scientific). The assay plates were incubated for 4-5 hr at 37C to allow cell attachment to the well bottom, followed by the transfer of 23 nL compound or DMSO vehicle by a pintool work station (Kalypsys, San Diego, CA). After the assay plates were incubated overnight at 37C and 5% CO2, fluorescence intensities in the assay plates were measured by an Envision (PerkinElmer, Shelton, CT) plate reader using three labels for measuring blue, green and red fluorescence at […] 460, 535 and 590nm respectively.
% is set by controls: 0 for no effect and ±100 for the full control effect.

| Compound | fluorescence, % of fluorescent control | outcome |
| --- | --- | --- |
| COC1CCC=CO1 (stereo not given) | -0.0586% |  |
| CC(=O)N[C@@H](Cc1ccc(O)cc1)C(=O)O | -0.0085% [at 46 µM] |  |
| O=[N+]([O-])c1ccc2ncccc2c1 | -0.0069% |  |
| CCN(Cc1cccc(S(=O)(=O)O)c1)c1ccc(C(=C2C=CC(=[N+](CC)Cc3cccc(S(=O)(=O)O)c3)C=C2)c2ccccc2S(=O)(=O)[O-])cc1 | 0.171% |  |
| CC(C)C(O)C(C)(C)CO (stereo not given) | 0.0722% [at 95.7 µM] |  |
| O=C1NC(=O)c2cccc3cccc1c23 | 0.248% |  |
| CCCCC[C@H](O)/C=C/[C@H]1[C@H](O)CC(=O)[C@@H]1C/C=C\CCCC(=O)O | -0.0823% [at 46 µM] |  |
| CC(=O)OCC(C)C | 0.0317% |  |
| O=C(O)c1cccc(Oc2ccccc2)c1 | -0.123% |  |
| C=CC(=O)NC(C)C | 0.203% |  |
| Cc1ccc(N(CCO)CCO)cc1 | -0.0125% |  |
| Cc1ccc(Nc2c(F)cccc2Cl)c(CC(=O)O)c1 | 0.006% [at 46 µM] |  |
| CCC(=O)OCc1ccc(OC)cc1 | -0.422% |  |
| CN(C)CC/C=C1\c2ccccc2Sc2ccc(Cl)cc21 | -0.647% [at 46 µM] |  |
| Nc1c(Cl)cc(Cl)cc1[N+](=O)[O-] | -0.648% |  |
| CC/C=C\C/C=C\C/C=C\CCCCCCCC(=O)OCC | 0.0719% [at 95.7 µM] |  |
| CC(=O)OCCC(C)CC(C)(C)C (stereo not given) | 0.0411% |  |
| C[C@@H]1C[C@H]2[C@@H]3CCC4=CC(=O)C=C[C@]4(C)[C@@]3(F)[C@@H](O)C[C@]2(C)[C@@]1(O)C(=O)COP(=O)(O)O |  | inactive |
| O=CNNC=O | 0.213% [at 95.7 µM] |  |
| SCCc1cnccn1 | 0.0873% |  |

| Compound | fluorescence, % of fluorescent control | outcome |
| --- | --- | --- |
| CC(=O)Oc1cccc(O)c1 | -0.262% [at 46 µM] |  |
| COC(=O)C1=C(C)NC(C)=C(C(=O)OC(C)(C)CN(C)CCC(c2ccccc2)c2ccccc2)C1c1cccc([N+](=O)[O-])c1 (stereo not given) | 0.0871% [at 46 µM] |  |
| O=C(CCS)OCC(COC(=O)CCS)(COC(=O)CCS)COC(=O)CCS | 0.0015% |  |
| CNc1c2c(nn1C)CCCC2 | -0.05% [at 46 µM] |  |
| CCN(CC)CCOC(=O)C(c1ccccc1)c1ccccc1 | -0.167% [at 46 µM] |  |
| CN=C(N)NC(=O)Nc1c(C)cccc1C | -0.204% [at 46 µM] |  |
| COc1cc(C(C)=O)ccc1OCCCN1CCC(c2noc3cc(F)ccc23)CC1 | -0.799% [at 46 µM] |  |
| O[C@@H](CNC[C@H](O)[C@H]1CCc2cc(F)ccc2O1)[C@@H]1CCc2cc(F)ccc2O1 | -0.0031% [at 46 µM] |  |
| CCCC(=O)OC(=O)CCC | 0.0114% [at 95.7 µM] |  |
| COc1ccc(-c2cc(C(F)F)nn2-c2ccc(S(N)(=O)=O)cc2)cc1F | -0.0994% [at 46 µM] |  |
| O=S(=O)(O)CO | 0.0415% |  |
| COc1cc(NS(=O)(=O)c2ccc(N)cc2)nc(C)n1 | 0.108% [at 46 µM] |  |
| O=C1OC[C@H](Cc2cccc(O)c2)[C@H]1Cc1cccc(O)c1 | -0.109% [at 46 µM] |  |
| Nc1ccc(S(=O)(=O)NCc2ccccc2)cc1 | 0.0891% [at 46 µM] |  |
| COC(C)(C)OC | 0.24% |  |
| COc1cc(S(=O)(=O)Nc2ccccc2)c(OC)cc1N | 0.0355% |  |
| CC(C)COC(=O)c1ccc(O)cc1 | -0.0717% |  |
| ClC1=C(Cl)C1(Cl)Cl | 0.586% [at 95.7 µM] |  |
| CCC(CO)(CO)[N+](=O)[O-] | 0.0351% |  |
| CCC(C)(C)C(=O)O | 0.227% |  |
